Laboratory results taken from PubChem BioAssay AID1159580 (chemical genetic matrix, 2015).
About 2,000 (36%) of roughly 5,500 compounds were called active. Inconclusive results (about 18%) are left out. Cut-off read from the data, not from the text of the source: active = normalized growth mostly below about 0.91 (no sharp cut-off); inconclusive = no clear call, values can overlap the other calls; inactive = mostly above about 0.92. The list shows a part of the results.

Experiment: chemical genetic growth profiling, strain panel (AID 1159580);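 note: tested at 20 µM; growth read once vehicle control cultures reached saturation at 30 °C; 1 = growth at the plate median or of vehicle wells; lower values mean less growth of the strain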
Conditions: growth OD

Measured: normalized growth

C[N+](C)(C)CC(O)CC(=O)O (stereo unspecified)
inactive: S. cerevisiae deletion strains, locus YKL009W, strain mrt4, stronger effect = lower value 1.03 | S. cerevisiae deletion strains, locus YKL068W, stronger effect = lower value 1 | S. cerevisiae deletion strains, locus YKL085W, strain MDH1 (second series), stronger effect = lower value 1.02 | S. cerevisiae deletion strains, locus YKL085W, strain MDH1, stronger effect = lower value 1.02 | S. cerevisiae deletion strains, locus YKL160W, strain elf1, stronger effect = lower value 0.982 | S. cerevisiae deletion strains, locus YKL190W, strain CNB1, stronger effect = lower value 1.01 | S. cerevisiae deletion strains, locus YKR001C, strain vps1, stronger effect = lower value 0.993 | S. cerevisiae deletion strains, locus YKR026C, strain gcn3, stronger effect = lower value 0.98 | S. cerevisiae deletion strains, locus YKR091W, strain srl3, stronger effect = lower value 0.977 | S. cerevisiae deletion strains, locus YLL001W, strain dnm1, stronger effect = lower value 0.975 | S. cerevisiae deletion strains, locus YLL026W, stronger effect = lower value 0.991 | S. cerevisiae deletion strains, locus YLL041C, strain sdh2, stronger effect = lower value 0.985 | S. cerevisiae deletion strains, locus YLR027C, strain aat2, stronger effect = lower value 0.982 | S. cerevisiae deletion strains, locus YLR039C, strain RIC1, stronger effect = lower value 1 | S. cerevisiae deletion strains, locus YLR058C, strain SHM2, stronger effect = lower value 1.01 | S. cerevisiae deletion strains, locus YLR102C, strain apc9, stronger effect = lower value 0.997 | S. cerevisiae deletion strains, locus YLR113W, strain HOG1, stronger effect = lower value 0.994 | S. cerevisiae deletion strains, locus YLR221C, strain rsa3, stronger effect = lower value 1.03 | S. cerevisiae deletion strains, locus YLR258W, strain gsy2, stronger effect = lower value 0.981 | S. cerevisiae deletion strains, locus YLR262C, strain YPT6 (second series), stronger effect = lower value 1.01 | S. cerevisiae deletion strains, locus YLR262C, strain YPT6, stronger effect = lower value 1.02 | S. cerevisiae deletion strains, locus YLR268W, strain sec22, stronger effect = lower value 0.992 | S. cerevisiae deletion strains, locus YLR320W, strain mms22, stronger effect = lower value 0.978 | S. cerevisiae deletion strains, locus YLR330W, strain CHS5, stronger effect = lower value 1.01 | S. cerevisiae deletion strains, locus YLR342W, strain FKS1 (second series), stronger effect = lower value 0.996 | S. cerevisiae deletion strains, locus YLR342W, strain FKS1, stronger effect = lower value 0.964 | S. cerevisiae deletion strains, locus YLR357W, strain rsc2, stronger effect = lower value 0.988 | S. cerevisiae deletion strains, locus YLR370C, strain arc18, stronger effect = lower value 0.973 | S. cerevisiae deletion strains, locus YLR371W, strain rom2, stronger effect = lower value 0.999 | S. cerevisiae deletion strains, locus YLR384C, strain iki3, stronger effect = lower value 0.967 | S. cerevisiae deletion strains, locus YLR418C, strain cdc73, stronger effect = lower value 0.993 | S. cerevisiae deletion strains, locus YML016C, strain PPZ1, stronger effect = lower value 1 | S. cerevisiae deletion strains, locus YML032C, strain rad52, stronger effect = lower value 1 | S. cerevisiae deletion strains, locus YML120C, strain ndi1, stronger effect = lower value 0.998 | S. cerevisiae deletion strains, locus YML124C, strain tub3, stronger effect = lower value 1 | S. cerevisiae deletion strains, locus YMR058W, strain fet3, stronger effect = lower value 0.991 | S. cerevisiae deletion strains, locus YMR078C, strain ctf18, stronger effect = lower value 0.998 | S. cerevisiae deletion strains, locus YMR125W, strain sto1, stronger effect = lower value 0.969 | S. cerevisiae deletion strains, locus YMR129W, stronger effect = lower value 0.991 | S. cerevisiae deletion strains, locus YMR205C, strain PFK2, stronger effect = lower value 0.989 | S. cerevisiae deletion strains, locus YMR223W, strain ubp8, stronger effect = lower value 1.01 | S. cerevisiae deletion strains, locus YMR231W, strain pep5, stronger effect = lower value 0.983 | S. cerevisiae deletion strains, locus YMR263W, strain SAP30, stronger effect = lower value 1.01 | S. cerevisiae deletion strains, locus YMR307W, strain GAS1, stronger effect = lower value 0.949 | S. cerevisiae deletion strains, locus YNL067W, strain RPL9B, stronger effect = lower value 1 | S. cerevisiae deletion strains, locus YNL071W, strain lat1, stronger effect = lower value 0.992 | S. cerevisiae deletion strains, locus YNL128W, strain TEP1, stronger effect = lower value 1.01 | S. cerevisiae deletion strains, locus YNL153C, strain GIM3, stronger effect = lower value 1.01 | S. cerevisiae deletion strains, locus YNL183C, strain NPR1, stronger effect = lower value 0.922 | S. cerevisiae deletion strains, locus YNL209W, strain ssb2, stronger effect = lower value 0.989 | S. cerevisiae deletion strains, locus YNL233W, strain BNI4, stronger effect = lower value 1 | S. cerevisiae deletion strains, locus YNL248C, strain rpa49, stronger effect = lower value 0.98 | S. cerevisiae deletion strains, locus YNL250W, strain rad50, stronger effect = lower value 0.995 | S. cerevisiae deletion strains, locus YNL271C, strain bni1, stronger effect = lower value 0.996 | S. cerevisiae deletion strains, locus YNL298W, strain CLA4, stronger effect = lower value 0.984 | S. cerevisiae deletion strains, locus YNL307C, strain MCK1, stronger effect = lower value 1.01 | S. cerevisiae deletion strains, locus YNL322C, strain KRE1 (second series), stronger effect = lower value 0.963 | S. cerevisiae deletion strains, locus YNL322C, strain KRE1, stronger effect = lower value 1 | S. cerevisiae deletion strains, locus YNR049C, strain mso1, stronger effect = lower value 0.981 | S. cerevisiae deletion strains, locus YNR052C, strain pop2, stronger effect = lower value 0.994 | S. cerevisiae deletion strains, locus YOL006C, strain TOP1, stronger effect = lower value 1.03 | S. cerevisiae deletion strains, locus YOL012C, strain htz1 0.718 | S. cerevisiae deletion strains, locus YOL147C, strain pex11, stronger effect = lower value 1.01 | S. cerevisiae deletion strains, locus YOR001W, strain rrp6, stronger effect = lower value 0.999 | S. cerevisiae deletion strains, locus YOR061W, strain CKA2, stronger effect = lower value 1.01 | S. cerevisiae deletion strains, locus YOR069W, strain VPS5, stronger effect = lower value 1 | S. cerevisiae deletion strains, locus YOR070C, strain gyp1, stronger effect = lower value 0.993 | S. cerevisiae deletion strains, locus YOR080W, strain dia2, stronger effect = lower value 0.987 | S. cerevisiae deletion strains, locus YOR083W, strain WHI5, stronger effect = lower value 0.989 | S. cerevisiae deletion strains, locus YOR106W, strain vam3, stronger effect = lower value 0.968 | S. cerevisiae deletion strains, locus YOR136W, strain idh2, stronger effect = lower value 0.991 | S. cerevisiae deletion strains, locus YOR144C, strain elg1, stronger effect = lower value 1 | S. cerevisiae deletion strains, locus YOR184W, strain ser1, stronger effect = lower value 1.01 | S. cerevisiae deletion strains, locus YOR231W, strain MKK1, stronger effect = lower value 0.989 | S. cerevisiae deletion strains, locus YOR265W, strain rbl2, stronger effect = lower value 0.996 | S. cerevisiae deletion strains, locus YOR270C, strain vph1, stronger effect = lower value 1.01 | S. cerevisiae deletion strains, locus YOR290C, strain snf2, stronger effect = lower value 0.977 | S. cerevisiae deletion strains, locus YOR316C, strain cot1, stronger effect = lower value 1 | S. cerevisiae deletion strains, locus YPL051W, strain arl3, stronger effect = lower value 0.982 | S. cerevisiae deletion strains, locus YPL055C, strain LGE1, stronger effect = lower value 1.04 | S. cerevisiae deletion strains, locus YPL078C, strain atp4, stronger effect = lower value 0.986 | S. cerevisiae deletion strains, locus YPL106C, strain sse1, stronger effect = lower value 0.978 | S. cerevisiae deletion strains, locus YPL240C, strain hsp82, stronger effect = lower value 1 | S. cerevisiae deletion strains, locus YPL241C, strain CIN2, stronger effect = lower value 1 | S. cerevisiae deletion strains, locus YPL256C, strain CLN2, stronger effect = lower value 0.983 | S. cerevisiae deletion strains, locus YPR119W, strain clb2, stronger effect = lower value 0.988 | S. cerevisiae deletion strains, locus YPR141C, strain kar3, stronger effect = lower value 0.995 | S. cerevisiae deletion strains, locus YPR163C, strain tif3, stronger effect = lower value 0.994 | S. cerevisiae deletion strains, locus YPR167C, strain met16, stronger effect = lower value 1 | S. cerevisiae deletion strains, strain wtn01, stronger effect = lower value 0.989 | S. cerevisiae strains, strain wild type, stronger effect = lower value 1.01
